These compounds were tested on HL-1 (assay: protection of cardiomyocytes from stress damage, SAR follow-up, cell-based, panel, H9c2 and HL-1, ATP luminescence, set 2 (AID 651871;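 further: cells exposed to stressor for 2 h before ATP readout; reference of the scale not given here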)). Details: H9c2/HL-1 cardiomyocytes, 2-deoxyglucose stress, with 2-deoxyglucose, run 15, at 79 µM (top of the series).

Structure (SMILES)	activity (protection/inhibition) [%]
COc1ccc2nc(-c3cc(OC)c(OC)c(OC)c3)cc(C(=O)NCC(=O)Nc3ccc(C(C)=O)cc3)c2c1	56
COc1ccc2c(c1OC)C(=O)N1c3ccccc3C(=O)N(Cc3cccc(Cl)c3Cl)C21 (stereo not drawn)	-12.5
CCOC(=O)c1cccc(NC(=O)CNC(=O)c2cc(-c3cc(OC)c(OC)c(OC)c3)nc3ccccc23)c1	87.5

From PubChem BioAssay AID651871 (Sanford-Burnham Center for Chemical Genomics, 2012)
